# Screening results from PubChem BioAssay.
# HSF1 inhib: HSF1 inhibition; NIH3T3-HGL HSE-luciferase, MG132-induced, luminescence 8 h; active compounds read low; activity change, negative = inhibition, % at 7.5 µM (by protocol); 0.77% of 300,000 active; AID 2098;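 active = more than half of replicate wells show activity change below -50%, luminescence cut by over half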;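 also: luciferase reports HSF-1 transcriptional activity via heat shock element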
# STAT3 blocker: STAT3 signaling inhibition; AID 862; U3A cells, IL-6 STAT3-luciferase reporter, luminescence; host cell line lacks STAT1; inhibition, % at 5.5 µM; 0.89% of 190,000 active;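 active = inhibition above the mean inhibition across all screened compounds plus 3 SD, cut at about 44% in these data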
# C8 TRAIL sens: caspase-8 TRAIL sensitization; inhibition (viability loss, TRAIL sensitization), % at 10 µM; 1% of 360,000 active; NB7+C8 cells + TRAIL, ATPlite viability luminescence;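 active = compounds causing at least 50% loss of cell viability in the single-dose screen, relative to plate controls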
# PPC-1+TRAIL kill: kills PPC-1 cancer cells in the presence of TRAIL. PPC-1 cells + TRAIL, ATPLite viability luminescence. cell killing (% activity), % at 4 µM or 5 µM. 0.41% of 220,000 active. AID 1443;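 active = cell killing above 50% in the first pass at 4 µM, then a duplicate retest at 5 µM averaging 50% or more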
# STAT1 blocker: inhibitors of IFN-gamma induced STAT1 signaling; NIH 3T3 STAT1-luciferase reporter, luminescence; inhibition, % at 5.5 µM; 0.35% of 200,000 active;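 active = inhibition above a set limit, the mean inhibition across all tested compounds plus 3 SD, cut at about 34% in these data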
# HSP90 inh: HSP90 refolding inhibition in rabbit reticulocyte lysate; luciferase refolding luminescence, 3 h; inhibition, % at 5.6 µM; 0.91% of 290,000 active; AID 1789;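 active = inhibition above the screen-wide mean plus 3 SD, computed separately per campaign, cut at about 16% in these data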;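 also: inhibitors lower the luminescence because luciferase stays unfolded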
# Hits are given with their value; n = inactive; x = not tested or not shown. The list is not random: actives were taken first. Their share in the collection is about 2.4%.
SMILES,HSF1 inhib,STAT3 blocker,C8 TRAIL sens,PPC-1+TRAIL kill,STAT1 blocker,HSP90 inh
CCOC(=O)c1cccc(N2C(N)=NC(N)=NC2(C)C)c1,n,n,67,n,n,n
Cc1cc(Br)c2c(c1)[C@](O)(c1cn(C)c3ccccc13)C(=O)N2C,x,x,n,x,x,x
c1ccc(-c2cc(-c3ccccc3)on2)cc1,n,x,n,n,x,n
Cc1cn([C@H]2C[C@H](O)[C@@H](CNCC3=Cc4cc(O)ccc4OC3)O2)c(=O)[nH]c1=O,x,x,n,x,x,x
Nc1ccc(S(=O)(=O)NN=Cc2ccccc2[N+](=O)[O-])cc1,x,x,n,x,x,x
COc1ccccc1CNC(=O)Nc1nc(C(N)Cc2ccc(Cl)cc2)cs1 (centres undefined),x,x,n,x,x,x
CC(C)(C)c1ccc(/C=N/Nc2cccc(C(=O)O)c2)cc1,-57,46,n,n,38,n
NC(Cc1ccc(C(F)(F)F)cc1)c1csc(Nc2ccc(C(=O)c3ccccc3)cc2)n1 (centres undefined),x,x,n,x,x,x
CCN1CCN(Cc2ccc(NC(=O)c3cc(NC(=O)c4cc5cccc(OC)c5o4)cc(OC)c3)cc2C(F)(F)F)CC1,n,x,94.8,n,x,x
Cn1c(N)c(C(=O)COC(=O)C2Cc3ccccc3CN2S(C)(=O)=O)c(=O)n(C)c1=O (centres undefined),x,x,n,x,x,x
COc1ccc(-c2nc3ccc(Br)cn3c2Cc2ccsc2)cc1OC,x,x,n,x,x,x
Clc1cccc(Cl)c1/C=C/c1nc2ccccc2[nH]1,n,n,68,n,n,n
O=C(NCc1ccc(C(=O)O)cc1)OCc1ccccc1,-54,n,n,n,n,n
O=C(O)C(=O)Nc1ccc(NC(=O)C(c2ccccc2)c2ccccc2)cc1,-55.0,x,n,x,x,n
CCOc1ccc(NC(=O)C(C)NS(=O)(=O)c2ccc(NC(C)=O)cc2)cc1 (centres undefined),-67,n,n,n,n,n
Cn1c2c(c(=O)n(C)c1=O)C(C(F)(F)F)(C(F)(F)F)N=C(c1ccc(Cl)cc1)N2,n,89,51,n,71,n
Cc1ccc(C(=O)Nc2ncc(Cc3ccccc3)s2)o1,n,n,57,n,n,n
C(=C\c1ccccc1)/CN1CCN(C(CCc2ccccc2)c2nnnn2C2CCCCC2)CC1 (centres undefined),x,x,n,x,x,x
O=C1/C(=C/c2cccnc2)CCC/C1=C\c1cccnc1,x,n,x,82,n,n
N#C/C(=C\c1ccccn1)c1ccccn1,-60,x,n,x,x,n
Cc1ccccc1NC(=O)Cc1nc(COC(=O)c2ccc(S(C)(=O)=O)c([N+](=O)[O-])c2)cs1,x,x,54.4,x,x,x
Cc1ccc(Cl)cc1N1CCN(C(=O)c2noc(C)c2[N+](=O)[O-])CC1,n,x,94.6,x,x,n
CC(C)[C@@H](N)C(=O)NCC1CCC(C(=O)N[C@@H](Cc2ccccc2)C(=O)O)CC1 (some centres undefined),n,x,n,x,x,n
Cc1oc(C(=O)O)cc1COc1ccc2c3c(c(=O)oc2c1C)CCC3,-60,n,n,n,n,n
O=c1oc2ccccc2cc1-c1csc(Nc2nc3c(F)cccc3s2)n1,n,n,53,n,n,n
SMILES,HSF1 inhib,STAT3 blocker,C8 TRAIL sens,PPC-1+TRAIL kill,STAT1 blocker,HSP90 inh
CC1CCC(C(C)C)C(OC(=O)Cn2c(-c3ccc(Cl)cc3)[n+](C)c3ccccc32)C1 (centres undefined),n,x,51,n,x,n
O=C1/C(=C/N(C(=O)c2ccco2)c2ccc(Cl)cc2)Sc2ccccc21,n,n,55.0,n,n,16.5
Cc1csc(NC(=O)c2ccc(OCC3CCCO3)cc2)n1 (centres undefined),n,61,54,n,60,n
CCN1CCN(CCCNC(=O)c2ccc3c(c2)NC(=O)/C(=C\c2cccc(C)c2)S3)CC1,n,x,70,x,x,n
CC(C)c1ccccc1-n1c(-c2cccnc2)n[nH]c1=S,-65,n,n,n,n,n
CCOC(=O)C1=C(COC(=O)c2ccc(OC)c(S(=O)(=O)N3CCOCC3)c2)NC(=O)NC1C (centres undefined),x,x,n,x,x,x
Cc1ccc(NC(=O)CN2CCN(C(=O)C3CC3)CC2)c(F)c1,x,x,n,x,x,x
COc1ccc(C(C(=O)Nc2ccc(F)cc2)N2CCN(CC(=O)N3CCCC3)CC2)cc1 (centres undefined),x,x,n,x,x,x
CC(=O)c1sc(NC(=O)C2(F)C(F)(F)C(F)(F)C(F)(F)C(F)(F)C2(F)F)nc1C,n,58.4,n,n,37.4,n
O=C1NC(c2ccc3c(c2)OCO3)Nc2ccccc21 (centres undefined),n,n,n,71,n,n
O=C(NCc1ccccn1)[C@@H]1CCCN1C(=O)[C@@H]1CCCN1C(=O)c1cccc2ccccc12,x,x,n,x,x,x
CC(/C=C/c1ccc2c(c1)OCO2)=N/NC(=O)c1cccnc1,n,n,n,n,n,n
O=C1C=CC2(C=C1)O[C@H](Cc1ccccc1)[C@@H](Cc1ccccc1)O2,x,x,95,x,x,x
O=C(N/N=C/c1cn(-c2ccccc2)nc1-c1cc2ccccc2o1)c1cccnc1,n,n,55.0,n,n,n
O=S1(=O)N[C@H](Cc2ccccc2)COc2cccc(N3CCN(Cc4ccccc4F)CC3)c21,x,x,n,x,x,x
CC1(C)NC(=O)N(CC(=O)OCC(=O)N2CCN(S(=O)(=O)c3ccccc3)CC2)C1=O,x,x,n,x,x,x
COc1ccc([C@H]2C[C@@H](O)[C@H](n3cc(COC(=O)c4ccccc4)nn3)CN2CC2CCCCC2)cc1,x,x,n,x,x,x
COc1cc2nc(C3CCC3)n(NC(=O)c3ccco3)c(=O)c2cc1OC,n,n,n,x,n,n
Cc1noc(C)c1S(=O)(=O)NC(=O)C1(C)CCN1C(=O)c1ccccc1CCc1ccccc1 (centres undefined),x,x,n,x,x,x
Cc1cc(OCC(=O)Nc2sc3c(c2C#N)CC(C)(C)NC3(C)C)c(C(C)C)cc1Cl,-55,x,n,x,x,n
C#CCNC(=O)C[C@@H]1C[C@@]2(C(=O)OC)CCCCC=C2N(Cc2ccc(Cl)cc2Cl)C1=O,x,x,n,x,x,x
Cc1cc(C)nc(SCC(=O)Nc2ccnc3ccccc23)n1,n,86,n,n,36,n
c1cc(CNc2ccc3c(c2)OCCO3)ccn1,-78,n,n,n,n,n
CC(C)c1cccc(-c2ccc3c(c2)S(=O)(=O)c2cccc(C(=O)NCc4ccccc4Cl)c2C3=O)c1,x,x,67.7,x,x,x
Nc1ccn([C@@H]2O[C@H](CNCc3ccc(N4CCNCC4)cc3)[C@@H](O)[C@H]2O)c(=O)n1,x,x,n,x,x,x
SMILES,HSF1 inhib,STAT3 blocker,C8 TRAIL sens,PPC-1+TRAIL kill,STAT1 blocker,HSP90 inh
Clc1ccc(CN2CCc3c([nH]c4ccccc34)C2)cc1Cl,n,x,53.8,x,x,n
CCOC(=O)c1c(C)[nH]c(C2=NNC(=Nc3cccc(Cl)c3)SC2)c1C,-75,n,x,n,n,n
COc1ccccc1-c1cccc([C@@H]2C[C@H]3[C@H](CON3C)CN2C)c1,x,x,n,x,x,x
O=Nc1c(-c2c(O)[nH]c3cc(Br)ccc23)[nH]c2ccccc12,n,x,84,x,x,n
COc1ccc(-c2ccc3c(c2)S(=O)(=O)c2cccc(C(=O)NCCOc4ccccc4Cl)c2C3=O)cc1OC,x,x,76.2,x,x,x
O=C(NCCN1CCC(n2c(=O)[nH]c3ccccc32)CC1)C(c1ccccc1)c1ccccc1,x,x,n,x,x,x
O=C(Nc1nc(-c2ccc(S(=O)(=O)N3CCCCCC3)cc2)cs1)c1cccs1,n,n,n,n,n,n
Cc1ccc2nc(NC(=S)NC(=O)c3cccs3)sc2c1,n,n,79,n,n,n
Cc1ccc(C(=S)N2CCN(Cc3ccccc3)CC2)cc1,n,n,n,n,n,n
COC(=O)c1cn[nH]c1NC(=S)Nc1ccccc1C,n,n,n,n,n,n
CCC(=Cc1ccccc1OC)c1ccncc1,x,x,n,x,x,x
